Experimental data taken from PubChem BioAssay (NCI).
Values joined by “and” are separate entries in the source; they are usually repeats but may differ in a detail not shown here. Identical values can stand only once. The panel holds about 83,000 compounds, 20% with a hit somewhere; the sample as a whole holds those more often.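 96-well plates, one dose, 48 hours. Percent growth reported; active if below 10.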 Active and inactive are the calls of the source.

test system: UACC-62 melanoma; assay: NCI-60 one-dose screen, 48 h (100 = growth as untreated, 0 = no growth, -100 = all killed); conditions: 10 µM unless noted

Row | SMILES | growth
1 | C[C@@H]1C[C@](O)([C@@H](C)Cl)C(=O)O[C@@H]2CCN3CC=C(COC(=O)[C@]1(C)O)[C@H]23 | 77.3% [100 µM] (inactive) and 83.1% [100 µM] (inactive)
2 | Clc1c(Cl)c(Cl)c2nn(C3CCCO3)nc2c1Cl (centres undefined) | -16.1% [100 µM] (active) and -100% [100 µM] (active)
3 | COC(=O)/C=C\C(C#N)(C#N)N=Cc1ccsc1 | -87.5% [100 µM] (active) and -74.6% [100 µM] (active)
4 | NC(=O)CC1OC(=O)Cc2cc3c(c(O)c21)C(=O)c1c(O)cccc1C3=O (centres undefined) | 67.9% [100 µM] (inactive)
5 | COc1ccc(/C=c2\[nH]c3nc(=O)c(N4CCOCC4)c(N)n3c2=O)cc1 | 67.5% [100 µM] (inactive) and 26% [100 µM] (inactive)
6 | C=CCNC1=C2C[C@@H](C)C[C@@H](OC)[C@@H](OC(=O)CCCN)[C@H](C)/C=C(\C)[C@@H](OC(N)=O)[C@H](OC)/C=C\C=C(/C)C(=O)NC(=CC1=O)C2=O | -57.7% [100 µM] (active) and -64.4% [100 µM] (active)
7 | CCC(C)C1(O)OC2CC3(C)OC(=CC3=O)/C(C)=C\C3OC(=O)C1(C)C32 (centres undefined) | -34.4% [100 µM] (active) and -100% [100 µM] (active)
8 | O=C1C=CC=C/C1=C1\N=C(c2ccccc2OCC(=O)c2ccc(Br)cc2)SS1 | 48.5% [100 µM] (inactive) and 35.3% [100 µM] (inactive)
9 | N#CC1(C#N)C2CCCCC23OC(=N)C1(C#N)C(c1ccccc1)O3 (centres undefined) | -40.1% [100 µM] (active)
